Compound activity (PubChem)
Only some compounds are listed: those with a hit (about 3.4% of all), similar ones and a draw of the others.
FBW7 activator: activators of human E3 ligase FBW7. Q969H0. AlphaScreen FBW7–phospho-cyclin E peptide binding, activator screen. normalized activity (activation), % at 26.1 µM. hit rate 0.13% among 650,000. AID 1259310; in the data active = normalized activity above about 1.9%;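 note: purified mutant Fbw7 with reduced substrate affinity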
Target sequence (Q969H0 whole entry, looked up): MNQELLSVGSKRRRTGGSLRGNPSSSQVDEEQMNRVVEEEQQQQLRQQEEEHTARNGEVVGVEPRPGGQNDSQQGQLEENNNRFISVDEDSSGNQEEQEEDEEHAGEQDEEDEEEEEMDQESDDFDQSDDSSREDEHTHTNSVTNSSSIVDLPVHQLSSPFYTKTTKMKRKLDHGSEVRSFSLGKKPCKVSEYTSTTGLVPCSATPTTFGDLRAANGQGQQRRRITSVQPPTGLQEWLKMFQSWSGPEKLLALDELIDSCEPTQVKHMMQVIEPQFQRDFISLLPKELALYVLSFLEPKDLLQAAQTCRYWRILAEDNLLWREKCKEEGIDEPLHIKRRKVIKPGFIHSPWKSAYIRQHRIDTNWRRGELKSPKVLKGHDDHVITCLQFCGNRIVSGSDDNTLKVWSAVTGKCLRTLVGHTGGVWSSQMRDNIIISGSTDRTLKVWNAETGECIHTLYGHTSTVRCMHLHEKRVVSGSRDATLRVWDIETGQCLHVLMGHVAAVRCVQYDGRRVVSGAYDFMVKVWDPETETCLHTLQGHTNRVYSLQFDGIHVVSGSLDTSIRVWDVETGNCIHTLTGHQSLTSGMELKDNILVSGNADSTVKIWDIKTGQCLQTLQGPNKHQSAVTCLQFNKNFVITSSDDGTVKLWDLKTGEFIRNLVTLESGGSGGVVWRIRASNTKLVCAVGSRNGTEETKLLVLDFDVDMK
MITF inh: human MITF inhibition, primary screen; O75030; AlphaScreen MITF homodimerization, bead proximity signal; inhibition, % at 2.6 µM; hit rate 0.91% among 650,000; in the data active = inhibition above about 50%;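 note: 0% = vehicle wells with protein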
TEAD-YAP block: TEAD-YAP interaction inhibition; hit rate 1.4% among 640,000; HEK-TIYL cells, TEAD-Gal4/YAP UAS-luciferase luminescence; inhibition, % at 9.12 µM; in the data active = inhibition above about 32%;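 note: 0% = median of test compound wells and 100% = reference inhibitor wells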
GPR151 ag: human GPR151 activation. Q8TDV0. PathHunter beta-arrestin GPR151 cells, luminescence. activation, % at 11.2 µM. hit rate 1% among 650,000. AID 1508602; in the data active = activation above about 4.9%;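 note: 0% = median of compound wells and 100% = cells with positive control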
MITF confirm: human MITF inhibition, confirmation; shares compounds with MITF inh; AlphaScreen MITF homodimerization, biotin/His-MITF beads; inhibition, % at 2.6 µM; hit rate 16% among 4,700; AID 1259372;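 active = inhibition above a cutoff derived from the DMSO control wells, cut at about 28% in these data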;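 note: 0% = MITF dimer wells with DMSO only; inhibitors lower the bead chemiluminescence by keeping MITF from dimerizing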
AS interf DR: optically interferes with AlphaScreen signal in dose response | shares compounds with MITF inh | AlphaScreen optical interference counterscreen, cell-free | IC50, µM | hit rate 6% among 480 | AID 1259373; call rule not given here
AS interf ctr: optically interferes with AlphaScreen signal; shares compounds with MITF inh; LysRS AlphaScreen counterscreen, signal interference, triplicate; inhibition, % at 2.6 µM; hit rate 7.6% among 4,700; AID 1259376;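 active = inhibition above a cutoff derived from the DMSO control wells, cut at about 30% in these data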
* = called active by the depositor; . = not tested or not shown.

SMILES	FBW7 activator	MITF inh	TEAD-YAP block	GPR151 ag	MITF confirm	AS interf ctr	others
CS(=O)(=O)N(CC(=O)Nc1ccc(F)cc1F)c1cc(Cl)cc(Cl)c1	-0.2	0.4	-2.5	0.3	.	.
O=C(CCc1ccco1)Nc1ccc(-c2cn3c4c(nnc3n2)CCCC4)cc1	-0.4	71.9*	-12.8	1.7	57.8*	-4.8	AS interf DR=>6.48
CCOC(=O)c1oc2c(C)c(O)ccc2c(=O)c1-c1nncn1-c1ccccc1	0.0	2.9	2.4	-0.7	.	.
c1ccc(CN2CCN(C3CCCC3)CC2)nc1	-0.2	73.8*	-8.7	-1.2	10.9	9.9
N#Cc1ccc(OCC(O)CN2CCN(CCOc3ccccc3)CC2)cc1 (stereo unspecified)	0.0	81.2*	-3.2	-1.5	2.4	9.4
c1ccc(N2CCN(C3CCN(Cc4ccccn4)CC3)CC2)cc1	0.1	53.8*	-2.6	0.7	4.3	6.7
O=C(NCCc1ccc(Cl)cc1)c1ccc(N2CC3CC(C2)c2cccc(=O)n2C3)c([N+](=O)[O-])c1 (stereo unspecified)	-0.1	-11.8	1.3	-0.3	.	.
Cc1ccnc(NC(=O)COc2ccc(Cl)c(C)c2)c1	-0.1	4.7	-31.1	-1.0	.	.
COC1(OC)N=C(N)C2(C#N)C(c3ccc4c(c3)OCO4)C12C#N (stereo unspecified)	-0.2	48.0	5.6	1.5	.	.
COc1ccc(CN2CCN(Cc3ccc(C)cc3)CC2CCO)cc1C (stereo unspecified)	0.0	-10.0	10.4	0.8	.	.
COc1ccc(Cn2c(=O)c3cccnc3n(CC(=O)Nc3cccc(C)c3)c2=O)cc1	0.2	1.6	5.2	2.3	.	.
CCCc1[nH]nc2c1C(c1ccc(OC)cc1OC)C(C#N)=C(N)O2 (stereo unspecified)	0.0	61.5*	-0.8	-0.8	11.4	16.8
Cc1cc(C)cc(NCc2ccc3c(c2)OCO3)c1	0.0	67.3*	3.0	-0.4	15.9	10.5
Clc1cccc(CN2CCN(Cc3ccccn3)CC2)c1	0.0	70.3*	1.5	1.7	21.9	17.4
CCC1CCCCN1C(=O)COC(=O)/C(C#N)=C/c1ccc2c(c1)OCO2 (stereo unspecified)	0.6	14.1	-1.7	-0.3	.	.
O=C(c1ccc(Cn2ccnc2)cc1)N1CCN(Cc2nc3ccccc3[nH]2)CC1	-0.5	87.3*	-2.6	-0.5	4.2	13.7
O=C1C2CCCCC2C(=O)N1c1ccc(Oc2ccc(Cl)cc2)cc1 (stereo unspecified)	-0.1	-6.1	-5.9	0.2	.	.
O=C(Cn1nnc(-c2ccccc2Cl)n1)Nc1ccccc1C(F)(F)F	-0.1	-10.6	-6.9	1.7	.	.
O=C(c1ccncc1)N1CCN(CC2CC=CCC2)CC1 (stereo unspecified)	-0.1	72.9*	6.6	0.1	-5.6	-0.1
CN1CCN(CCCCOc2ccc(C(=O)c3ccccc3)cc2)CC1	-0.1	74.8*	2.0	-0.7	-0.9	8.0
O=C(CNCCN1CCCCC1)Nc1ccc(N2CCCCC2)cc1	0.0	94.2*	-7.6	0.2	16.9	20.5
CCCN1CCC(NCCc2ccc(Cl)cc2)CC1	0.0	50.6*	4.8	-0.1	-0.1	0.9
Cc1cc(C)n(-c2cc(NCCNC(=O)Nc3cccc(F)c3C)ncn2)n1	0.0	1.6	15.9	-1.6	.	.
OC(CNC1CCN(Cc2ccccc2)C1)COCc1ccccc1Cl (stereo unspecified)	-0.3	54.8*	6.1	-1.1	-9.2	-0.1
O=C(NC1CCCCC1)N1CCN2C(=O)[C@@H]3C[C@@H](O)CN3C(=O)[C@H]2C1	-0.2	80.5*	5.3	-0.2	73.4*	-9.1	AS interf DR=>6.48
SMILES	FBW7 activator	MITF inh	TEAD-YAP block	GPR151 ag	MITF confirm	AS interf ctr	others
Cc1ccc(NC(=S)NCc2ccco2)cc1	-0.2	-2.5	-23.6	0.3	.	.
Cc1cc(Cl)cc(Br)c1OCCCCn1cncn1	0.1	62.8*	9.4	-1.3	0.0	-4.2
O=C(NCC1CCCO1)C1CCCCN1S(=O)(=O)c1ccccc1[N+](=O)[O-] (stereo unspecified)	-0.2	6.3	-4.8	0.5	.	.
CCN1C=C\C(=C/C=C(/C=C/c2cc[n+](CC)cc2)c2cc[n+](CC)c3ccccc23)c2ccccc21	-0.2	0.8	6.9	-0.5	.	.
OCCN1CCN(Cc2ccc(-c3ccccc3)cc2)CC1	-0.1	60.7*	-6.1	0.6	17.4	3.6
CN1CCN(CCCOc2ccccc2C=O)CC1	0.6	65.2*	-2.4	-1.3	6.1	17.0
COc1ccc(C(=O)Nc2cc(=O)n(C)c(=O)n2C)cc1	-0.3	2.3	-4.1	3.8	.	.
CCCS(=O)(=O)N1CCN(CC(=O)c2cccs2)CC1	-0.3	66.6*	-0.5	2.2	7.1	17.7
CC12CC3CC(C)(C1)CC(CC(=O)NNC(N)=O)(C3)C2	0.1	-3.4	-3.0	-0.9	.	.
CCCc1oc2ccc(NS(=O)(=O)c3ccc(F)cc3)cc2c1C(=O)OCC	-0.1	-3.6	8.8	0.8	.	.
COc1ccc(C(=O)Cc2ccc(OC)c(OC)c2)c(OC)c1	0.2	-4.8	-2.1	3.6	.	.
O=S(=O)(c1ccc(F)cc1)N1CCN(C2CCCCC2)CC1	-0.1	84.8*	15.3	2.3	1.0	12.1
COCCNCC(=O)Nc1ccc(N2CCCCC2)cc1	0.0	60.9*	3.4	0.3	-13.6	-5.2
CCc1cc2c(=O)c(-c3ccc4c(c3)OCO4)coc2cc1OC(C)=O	0.2	9.2	-46.1	-2.9	.	.
Cc1cc(Br)ccc1NCc1ccccn1	0.0	67.4*	-12.0	-0.3	-4.0	8.2
O=C(NCCCN1CCOCC1)c1cc2cc(Br)ccc2oc1=O	1.7	59.6*	5.4	-0.5	8.1	17.5
FC(F)(F)c1ccccc1CN1CCN(C2CCCC2)CC1	-0.1	64.3*	6.1	3.1	-4.5	-1.6
COc1cccc(N2C(=O)C3CCCN3C2c2ccc(C)cc2)c1 (stereo unspecified)	0.1	4.9	-0.8	-2.5	.	.
COCCn1c2ccccc2n2c(=O)n(Cc3ccc(OC)cc3)nc12	-0.1	-14.9	0.0	-0.3	.	.
Cc1cc(N)ccc1NC(=O)CN1CCCC1	-0.1	67.5*	5.4	0.0	6.3	17.6
Cc1ccc(OCCCCN2CCNCC2)c(Br)c1	-0.2	55.5*	-18.1	2.6	20.5	19.6
Cc1ccc(C(C)C)c(OCC(N)=O)c1	0.1	11.5	2.9	-0.9	.	.
COc1ccc(NC(=S)NCC(C)C)c(OC)c1	-0.2	64.9*	6.9	0.2	11.8	13.8
CC1CCC(N2CCN(Cc3ccc([N+](=O)[O-])cc3)CC2)CC1 (stereo unspecified)	0.1	65.3*	1.9	-1.2	11.9	13.2
Cc1ccc(Nc2nc(N3CCCC3)nc(N3CCCC3)n2)cc1	0.1	8.1	5.0	-0.6	.	.
COc1ccc(S(=O)(=O)N2CCN(CCN3C(=O)c4cccc5cccc(c45)C3=O)CC2)cc1	0.2	4.6	5.2	0.2	.	.
